High-throughput results from PubChem.
D3 ag: activates the human D3 dopamine receptor; P35462; D3R DiscoveRx beta-arrestin cells, luminescence, 90 min; max activation, %; 410,000 tested, 0.58% active; AID 652048; in the data active means max activation above about 30%; further: 0% is about no effect
Target sequence (P35462 whole entry, looked up): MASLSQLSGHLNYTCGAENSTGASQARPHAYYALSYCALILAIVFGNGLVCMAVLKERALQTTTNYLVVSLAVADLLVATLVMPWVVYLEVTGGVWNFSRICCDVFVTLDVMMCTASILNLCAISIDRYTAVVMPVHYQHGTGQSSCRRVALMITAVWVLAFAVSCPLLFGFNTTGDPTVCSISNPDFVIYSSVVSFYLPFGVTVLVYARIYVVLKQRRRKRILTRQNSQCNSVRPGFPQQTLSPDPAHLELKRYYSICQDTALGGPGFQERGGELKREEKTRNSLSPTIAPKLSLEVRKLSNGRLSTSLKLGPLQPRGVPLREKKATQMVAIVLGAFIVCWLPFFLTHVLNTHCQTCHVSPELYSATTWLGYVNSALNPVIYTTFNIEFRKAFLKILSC
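Agonist mode: compounds and dopamine controls were applied to plated cells for 90 min at 37 degrees C after an overnight attachment at 1500 cells/well. Luminescent read-out followed 30 - 60 minutes at room temperature with DiscoveRx detection reagent.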
HepG2 tox: kills HepG2 cells in TGF-b inhibitor counter-screen | HepG2 CAGA-GFP viability, ATP luminescence, 18 h | AID 588856 | 410,000 tested, 0.76% active | Potency, µM (series often up to 46.1 µM), for inactives: top-dose activity change, negative = cytotoxicity, actives largely listed as cytotoxic; further: potency means the concentration at half of the fitted maximal effect
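CellTiter-Glo luminescence gave cytotoxicity after 18 hours at 37 degrees C. The cells were HepG2 CAGA-GFP in 1% FBS DMEM, stimulated with 500 pg/mL TGF-beta after compound addition. %Activity was normalised to no-cell wells (complete cell-killing) and DMSO (no toxicity), and curves were fitted and classified.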
ATXN2 expr inh: inhibitors of ATXN2 expression; HEK-293 ATXN2-luciferase reporter, luminescence, 24 h; Potency, µM (top dose mostly 57 µM), for inactives: at the highest dose activity change, negative = inhibition, actives largely listed as inhibitors; 360,000 tested, 0.72% active; AID 1745845; further: potency means the concentration at half of the fitted maximal effect; on the % scale 0 is the no-effect control and ±100 the full control effect; nearly all actives have a fitted effect of over 55% in size
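qHTS (up to 57 uM final) was run with 24 h compound exposure of reporter cells at 37 °C. Each well was multiplexed: SteadyGlo luminescence measured ATXN2-luciferase expression after a fluorogenic Gly-Phe-AFC viability readout (25 uM final).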
S2 tox: viability counter-screen for ATXN expression inhibitors; S2 cells (HEK-293 line with an ATXN2-luciferase reporter) viability, CellTiter-Fluor protease fluorescence, 24 h; Potency, µM (series often up to 56.7 µM), actives largely listed as cytotoxic; 400,000 tested, 0.49% active; AID 651635; further: potency means the concentration at half of the fitted maximal effect; nearly all actives have a fitted effect of over 40% in size
TGFb inhibitor: blocks TGF-b signaling; HepG2 CAGA-GFP TGF-b/SMAD3 reporter, GFP fluorescence, 18 h; TGF-beta stimulated, 500 pg/mL final; Potency, µM (highest dose often 46.1 µM), for the others: at the top dose activity, negative = inhibition, usual class: inhibitors; 410,000 tested, 1.2% active; further: potency means the concentration at half of the fitted maximal effect; on the % scale 0 is the no-effect control and ±100 the full control effect; nearly all actives have a fitted effect of over 65% in size
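HEPG2 CAGA-GFP, 1000 cells/well; 2 h settle, 37 C; cpd via pin tool; TGF-b 500 pg/mL final; 18 h, 37 C; GFP imaging ex488/em500-530; %Activity normalised to -TGF-b and +DMSO controls; CRC fit, curve class.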
DRD3 antagonist: blocks the human D3 dopamine receptor; P35462; max response, negative = inhibition, %; 360,000 tested, 2.5% active; D3R cells, DiscoveRx beta-arrestin luminescence, antagonist mode; stronger effect = lower value; AID 652054; in the data active means max response below about -50%; inconclusive means no clear call, values can overlap the other calls; further: on the % scale 0 is the no-effect control and ±100 the full control effect
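Cells plated overnight at 1500 cells/well, then exposed to library compounds with dopamine controls for 90 minutes at 37 degrees C. DiscoveRx reagent added for 30–60 minutes at room temperature; luminescence read, quantitative HTS format.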
* marks the source's active call; other numbers are inactive results; i = inactive; ? = inconclusive; nt = no result shown; [ ] = dose if it differs, or a comment. Rows were chosen to be rich in hits. Some 4.7% of all compounds tested hit in one or more screens of this group. Unless noted, the call rests on the fitted dose curve; in most records, active means well fitted curve in the direction sought with a large enough effect; inconclusive means small, poorly fitted or top-dose-only effect, or another doubt; inactive means no such curve, though single readings can be large; an effect the other way counts as inactive or inconclusive.

SMILES	D3 ag	HepG2 tox	ATXN2 expr inh	S2 tox	TGFb inhibitor	DRD3 antagonist
COc1ccc(CCNC(=O)c2cnn3c2NC(=C2CC2)C=C3C(F)F)cc1OC	nt	-49%	nt	nt	20%	nt
COc1ccccc1OCC(=O)OC/C(O)=C(\C#N)c1nc2ccccc2[nH]1	0	2%	nt	3.2µM*	-11%	13
O=C(CN1CCc2ccccc2C1)Nc1ccc(Br)cc1	-3	-38%	nt	nt	0%	-52*
CC(C)CCN1CCN(CCCc2ccccc2)CC1CCO (centres undefined)	-15	-3%	-3%	i	-1%	-15
CCC1=NN(C(=O)c2ccc(Cl)cc2)C(O)(c2ccc(C)cc2)C1 (centres undefined)	4	13µM*	5%	i	11µM*	8
O=C(NCCS(=O)(=O)N1CCN(c2ccccc2F)CC1)c1cccs1	2	-28%	3%	i	-7%	20
C=C(CN(C)C)C(=O)c1ccc(OC2OC(COC(C)=O)C(OC(C)=O)C(OC(C)=O)C2OC(C)=O)cc1 (centres undefined)	-16	-94%	?	9.5µM*	?	-82*
O=C(NCCc1nc2ccccc2n1CCCOc1ccccc1Cl)C1CCCCC1	nt	-14%	nt	nt	-20%	nt
Cn1cc(C(=O)CCl)c2ccccc21	1	16µM*	nt	nt	13µM*	-4
O=C(c1cccs1)N1CCC(N2CCN(c3ccccc3)CC2)CC1	47*	0%	-2%	i	-10%	?
COc1ccc(OC)c(/C=N/NC(=O)c2cc(-c3ccc(C)o3)nc3ccccc23)c1	37*	-1%	6%	i	-32%	20
CC(C)n1cc(/C=N/NC(=O)COc2cccc3cccnc23)c2ccccc21	34*	-43%	-42%	?	-19%	16
C(=Nc1ccc2ccccc2n1)c1ccccn1	nt	5%	nt	nt	4%	nt
CC(C)N(CCC(=O)c1ccc2ccccc2c1)Cc1ccccc1	-76	-64%	0%	?	11µM*	-132*
COC(=O)CCCNC(=O)c1ccc(OC2CCN(CCc3ccccc3)CC2)cc1	-3	-1%	nt	i	-19%	-26
O=C1C(Cl)=C(NCCCO)C(=O)c2ccccc21	-2	-95%	-37%	i	?	-25
COC(=O)/C(=C\C(=O)c1ccccc1)Nc1cccc(C(F)(F)F)c1	3	-1%	47%	i	4%	-76*
OC(CNC1CCCc2ccccc21)COc1ccc2ccccc2c1 (centres undefined)	-3	-89%	nt	?	?	-4
COc1cc(S(=O)(=O)N2CCCCCC2)ccc1Cl	-1	-10%	0%	i	5%	-17
Nc1ccc(N2CCN(CCCCN3C(=O)C4CCCN4C3=O)CC2)cc1 (centres undefined)	-4	-4%	-16%	18µM*	0%	-16
Cc1oc(C(C)(C)C)cc1C(=O)NC1CCN(Cc2ccccc2)CC1	-41	-7%	-13%	i	-16%	-80*
CCCN(CCC)C(=O)CC(c1ccccc1)c1cc(C)ccc1O (centres undefined)	1	-42%	3%	i	?	-28
COc1ccccc1-c1ccnc(-n2ncc(C(=O)N(C)C(C)c3nc(C)cs3)c2C2CC2)n1 (centres undefined)	nt	nt	nt	i	nt	nt
CC(=O)c1ccc(F)c(-c2cc(C)cc3c2OC(CNC(=O)Cn2nc(C)nc2C)C3)c1 (centres undefined)	nt	nt	nt	i	nt	nt
O=c1cc(-c2ccccc2Cl)oc2c(Br)ccc(O)c12	9	4%	38%	i	-18%	8
SMILES	D3 ag	HepG2 tox	ATXN2 expr inh	S2 tox	TGFb inhibitor	DRD3 antagonist
NC(c1ccccc1)c1csc(NC(=O)Nc2cccc(Cl)c2)n1 (centres undefined)	-9	-99%	?	?	?	4
O=C1c2ccccc2C(=O)c2cc(S(=O)(=O)Nc3ccccc3)ccc21	-3	-104%	-20%	i	20µM*	13
CCOC(=O)c1c(NC(=O)COc2ncnc3sccc23)sc2c1CCC2	35*	-12%	2%	i	-2%	20
CNC(=O)c1cc(Oc2ccc(NC(=O)Nc3cc(C(C)(C)C)nn3-c3ccc4ncccc4c3)c(F)c2)ccn1	nt	nt	1.4µM*	nt	nt	nt
COc1ccc(OC)c(-n2c(SCC(=O)Nc3cc(C)on3)nnc2-c2c[nH]c3ccccc23)c1	-6	16%	-12%	i	11%	-51*
CCCC(=O)Nc1nnc(-c2ccco2)s1	4	3%	20%	i	-18%	-66*
COc1cc(-c2noc(C)c2C#CCCN2C(=O)c3ccccc3C2=O)cc(OC)c1OC	nt	-1%	nt	nt	-4%	nt
O=S(=O)(Nc1ccc(NS(=O)(=O)c2ccccc2)cc1)c1ccccc1	-2	-5%	nt	i	2%	-15
CCN(CC)P(=O)(Nc1ccc(C)cc1Br)c1ccc(N(C)C)cc1NC(=O)c1ccco1 (centres undefined)	-17	-7%	-15%	i	14%	-60*
CC(C(=O)Nc1cc(Cl)cc(Cl)c1)N1CCCC1 (centres undefined)	-16	-7%	0%	i	-6%	-110*
CC1(C(=O)NCCC#N)CCN1C(=O)C1(c2ccccc2)CC1 (centres undefined)	-10	-15%	-1%	i	-1%	-63*
O=C(CCCOc1ccccc1)N1CCCCC1	3	-3%	11µM*	i	19%	-5
CC(=O)Nc1ccc(S(=O)(=O)NCc2cn3c(C)csc3n2)cc1	0	-2%	4%	i	1%	-69*
CCCC(=O)Nc1ccccc1NC(=O)CN(C)S(=O)(=O)c1ccc(C)cc1	-6	13µM*	4%	i	-7%	3
